# Measured values as given in PubChem BioAssay (NCATS).
# Where “and” joins values, the source holds several entries; their conditions need not be identical. Identical values can stand only once. Inconclusive results are not listed. Calls of active or inactive are those of the source. Unless noted, calls come from the whole dose curve; as a rule, active = well fitted curve in the direction sought with a large enough effect; inconclusive = small, poorly fitted or top-dose-only effect, or another doubt; inactive = no such curve, though single readings can be large; an effect the other way counts as inactive or inconclusive. Where a SMILES comes first, the peptide text is derived from it. Bridges are numbered along the chain shown (N, C = ends). [ ]: non-standard residue; d: D form. The star is where a group is joined. X2 = CC[C@H](C)CCCCC(=O)*; Dab = NCC[C@H](N)C(=O)O
# Experiments:
# [1] = qHTS Assay for Identifying Gametocytocidal Compounds (AID 743244);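 note: % is set by controls: 0 for no effect and ±100 for the full control effect; actives lower the fluorescent signal which means gametocytes are killed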; conditions: P. falciparum 3D7 stage III-V gametocytes, alamarBlue, 72 h; max response: stronger effect = lower value
# In short: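 P. falciparum 3D7 stage III–V gametocytes (20,000 cells/well) were exposed to compounds for 72 h at 37 °C, 5% CO2. AlamarBlue was then added for 24 h; decreased resorufin fluorescence (Ex 525/Em 598 nm) indicated loss of viability.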
# [2] = qHTS assay for cell viability of the p53RE-bla HCT-116 cell line (AID 743292); conditions: p53RE-bla HCT-116 viability, ATP luminescence, 16 h; series mostly up to 95 µM; note: % is set by controls: 0 for no effect and ±100 for the full control effect; nearly all actives have a fitted effect of over 55% in size
# In short: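 CellSensor p53RE-bla HCT-116 cells (4,000/well) pre-incubated 5 h at 37 C, then exposed to compounds in DMSO for 16 h at 37 C. Viability read as ATP content by CellTiter-Glo luminescence after 30 min at room temperature.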
# [3] = target: T1, Hexokinase-4 (Homo sapiens) + Glucokinase regulatory protein (Homo sapiens) (UniProt P35557+Q14397); assay: qHTS assay for inhibitors of recombinant human GCK-GKRP interaction: Diaphorase-coupled assay (AID 743205); conditions: G6PDH/diaphorase resorufin fluorescence; series mostly up to 57.5 µM
# T1 sequence (P35557 whole entry, looked up): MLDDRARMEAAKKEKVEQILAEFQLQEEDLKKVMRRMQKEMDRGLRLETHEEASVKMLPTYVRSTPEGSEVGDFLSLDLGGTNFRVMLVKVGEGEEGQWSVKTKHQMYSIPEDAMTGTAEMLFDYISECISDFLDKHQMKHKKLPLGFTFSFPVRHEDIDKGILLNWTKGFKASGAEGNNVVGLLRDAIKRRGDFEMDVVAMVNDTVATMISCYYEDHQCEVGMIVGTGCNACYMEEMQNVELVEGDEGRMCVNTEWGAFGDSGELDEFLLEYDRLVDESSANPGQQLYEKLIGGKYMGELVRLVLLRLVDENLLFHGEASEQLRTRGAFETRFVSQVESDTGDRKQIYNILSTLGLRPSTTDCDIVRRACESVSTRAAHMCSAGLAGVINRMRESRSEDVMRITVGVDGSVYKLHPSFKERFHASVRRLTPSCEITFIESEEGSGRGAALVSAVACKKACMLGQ
# T1 sequence (Q14397 whole entry, looked up): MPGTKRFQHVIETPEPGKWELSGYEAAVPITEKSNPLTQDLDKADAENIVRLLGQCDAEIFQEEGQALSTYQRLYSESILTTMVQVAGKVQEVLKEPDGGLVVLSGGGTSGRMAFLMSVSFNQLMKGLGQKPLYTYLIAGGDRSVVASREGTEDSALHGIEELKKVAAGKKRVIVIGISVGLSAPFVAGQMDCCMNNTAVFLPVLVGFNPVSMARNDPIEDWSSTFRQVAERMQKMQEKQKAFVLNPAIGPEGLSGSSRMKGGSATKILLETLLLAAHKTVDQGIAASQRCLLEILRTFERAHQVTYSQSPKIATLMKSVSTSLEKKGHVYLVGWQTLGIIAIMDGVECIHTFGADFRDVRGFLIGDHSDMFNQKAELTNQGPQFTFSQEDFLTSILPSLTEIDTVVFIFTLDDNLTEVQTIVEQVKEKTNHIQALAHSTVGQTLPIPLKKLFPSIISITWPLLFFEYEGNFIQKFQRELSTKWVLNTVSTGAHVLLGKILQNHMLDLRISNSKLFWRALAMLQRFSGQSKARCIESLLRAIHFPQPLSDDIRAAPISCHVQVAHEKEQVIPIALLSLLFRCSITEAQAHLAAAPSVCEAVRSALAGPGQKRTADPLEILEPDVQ
# In short: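 25 mM Hepes pH 7.6, 5 mM glucose, 0.4 mM ATP, 4 U/ml G6PDH; 10 nM each GST-GCK/FLAG-GKRP. Kinetic fluorescence read, 1/min × 30 min. Normalized: DMSO ± enzyme = max/min.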
# [4] = target: T1, Hexokinase-4 (Homo sapiens) + Glucokinase regulatory protein (Homo sapiens); assay: qHTS assay for inhibitors of recombinant human GCK-GKRP interaction: ADP-Glo assay (AID 743206); conditions: ADP-Glo luminescence, 60 min, 0% = vehicle-only wells with enzyme present; series mostly up to 76.9 µM;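 note: plate controls were DMSO plus enzyme for no effect and no enzyme for full effect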
# In short: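 Pin-transferred compounds meet a 15 nM GST-GCK/15 nM FLAG-GKRP/2 uM S6P mix (dispense concentrations). ATP is then added to 0.4 mM final with 5 mM glucose, and the reaction runs 60 min at room temperature. ADP is quantified luminescently.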
# [5] = target: T1, Hexokinase-4 (Homo sapiens) + Glucokinase regulatory protein (Homo sapiens); assay: qHTS assay for inhibitors of recombinant human GCK-GKRP interaction: HTRF assay (AID 743207); conditions: recombinant GCK-GKRP HTRF binding, 60 min, with sorbitol-6-phosphate; series mostly up to 57.5 µM;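 note: 0% = DMSO with GCK present and -100% = DMSO wells lacking GCK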
# In short: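 5 nM GST-GCK + 5 nM FLAG-GKRP + 2 uM S6P, pH 7.1 buffer (25 mM Hepes, 2 mM MgCl2, 25 mM KCl, 1 mM DTT, Tween/BSA); pin-transferred cpd; anti-FLAG XL665/anti-GST K; 60 min RT; HTRF.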
# [6] = target: Atrial natriuretic peptide receptor 1 (Homo sapiens) (UniProt P16066); assay: Natriuretic polypeptide receptor (hNpr1) antagonism - Pilot screen (AID 1347049; calls by dose curve;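 note: HEK293 cells with hNpr1 and GloSensor cGMP luciferase stimulated by 0.1 nM hNppA; agonist-evoked cGMP luminescence read 20 min after hNppA addition; % is set by controls: 0 for no effect and ±100 for the full control effect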); conditions: hNpr1 cells, antagonist mode cGMP read-out; series mostly up to 57.5 µM
# Chain of Atrial natriuretic peptide receptor 1 (Homo sapiens) (P16066 whole entry, looked up): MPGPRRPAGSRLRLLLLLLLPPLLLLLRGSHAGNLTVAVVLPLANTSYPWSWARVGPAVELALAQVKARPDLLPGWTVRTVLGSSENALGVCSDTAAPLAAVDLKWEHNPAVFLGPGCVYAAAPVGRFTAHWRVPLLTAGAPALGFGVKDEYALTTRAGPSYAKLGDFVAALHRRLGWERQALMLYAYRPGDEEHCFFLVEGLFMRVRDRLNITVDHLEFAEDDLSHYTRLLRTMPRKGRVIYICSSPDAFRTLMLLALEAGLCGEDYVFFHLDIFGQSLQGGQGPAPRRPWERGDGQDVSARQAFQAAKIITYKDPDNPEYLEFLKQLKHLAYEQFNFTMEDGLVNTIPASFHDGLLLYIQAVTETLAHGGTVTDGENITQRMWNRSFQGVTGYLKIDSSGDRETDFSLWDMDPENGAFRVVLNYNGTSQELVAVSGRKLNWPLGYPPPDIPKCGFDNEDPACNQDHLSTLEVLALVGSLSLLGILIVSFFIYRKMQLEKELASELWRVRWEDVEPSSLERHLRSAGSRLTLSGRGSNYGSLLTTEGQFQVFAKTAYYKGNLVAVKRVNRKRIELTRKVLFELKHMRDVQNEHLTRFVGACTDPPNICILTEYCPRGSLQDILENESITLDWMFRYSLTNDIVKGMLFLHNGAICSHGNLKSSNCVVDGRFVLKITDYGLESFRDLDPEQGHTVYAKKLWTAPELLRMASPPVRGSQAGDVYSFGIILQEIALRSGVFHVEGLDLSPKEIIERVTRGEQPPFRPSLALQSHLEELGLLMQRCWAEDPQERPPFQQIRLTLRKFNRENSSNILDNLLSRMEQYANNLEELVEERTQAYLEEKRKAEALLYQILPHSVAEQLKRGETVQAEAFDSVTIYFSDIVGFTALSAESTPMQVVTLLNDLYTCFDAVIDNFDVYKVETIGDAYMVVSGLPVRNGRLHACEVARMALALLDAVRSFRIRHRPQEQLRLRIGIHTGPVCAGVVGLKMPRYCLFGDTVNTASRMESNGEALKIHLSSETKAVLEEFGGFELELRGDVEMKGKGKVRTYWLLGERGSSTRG
# In short: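 Receptor antagonism read as cGMP-dependent luminescence in hNpr1/pGS-40F HEK293 cells: pre-read after 30 min compound exposure, post-read 20 min after hNppA agonist at 0.1 nM final, all at room temperature, protected from light; A-71915 titration as control.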
# [7] = target: Atrial natriuretic peptide receptor 2 (Homo sapiens) (UniProt P20594); assay: Natriuretic polypeptide receptor (hNpr2) antagonism - Pilot subtype selectivity assay (AID 1347050; calls by dose curve; note: potency is the fitted concentration of half-maximal effect); conditions: NPR2-expressing cells, cGMP antagonist-mode read-out; series mostly up to 38.3 µM
# Chain of Atrial natriuretic peptide receptor 2 (Homo sapiens) (P20594 whole entry, looked up): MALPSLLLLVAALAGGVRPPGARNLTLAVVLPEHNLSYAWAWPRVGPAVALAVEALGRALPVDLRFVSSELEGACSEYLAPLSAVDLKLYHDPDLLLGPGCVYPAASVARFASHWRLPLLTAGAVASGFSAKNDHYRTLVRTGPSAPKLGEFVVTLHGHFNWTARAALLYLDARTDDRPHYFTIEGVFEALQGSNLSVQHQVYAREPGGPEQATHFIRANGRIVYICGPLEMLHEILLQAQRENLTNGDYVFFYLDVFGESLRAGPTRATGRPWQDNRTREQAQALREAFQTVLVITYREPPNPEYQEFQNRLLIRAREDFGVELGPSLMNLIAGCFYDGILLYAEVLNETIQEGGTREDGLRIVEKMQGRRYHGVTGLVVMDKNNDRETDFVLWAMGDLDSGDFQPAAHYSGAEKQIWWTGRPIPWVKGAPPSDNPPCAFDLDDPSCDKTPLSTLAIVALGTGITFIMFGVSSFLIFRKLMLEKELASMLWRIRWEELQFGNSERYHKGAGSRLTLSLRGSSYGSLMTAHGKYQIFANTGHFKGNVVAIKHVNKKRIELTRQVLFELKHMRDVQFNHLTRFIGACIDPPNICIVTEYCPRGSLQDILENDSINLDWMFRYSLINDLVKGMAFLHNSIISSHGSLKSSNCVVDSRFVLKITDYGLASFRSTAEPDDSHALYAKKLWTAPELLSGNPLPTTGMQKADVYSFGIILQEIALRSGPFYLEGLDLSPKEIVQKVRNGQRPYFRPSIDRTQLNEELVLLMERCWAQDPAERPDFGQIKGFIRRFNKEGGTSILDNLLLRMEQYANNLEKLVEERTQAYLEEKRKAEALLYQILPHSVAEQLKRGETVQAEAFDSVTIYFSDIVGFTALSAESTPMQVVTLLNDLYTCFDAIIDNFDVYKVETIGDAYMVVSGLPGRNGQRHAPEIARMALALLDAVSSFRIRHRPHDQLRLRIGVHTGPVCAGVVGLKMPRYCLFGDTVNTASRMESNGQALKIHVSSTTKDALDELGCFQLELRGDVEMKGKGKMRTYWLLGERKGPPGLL
# In short: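 Antagonist mode: compounds (LOPAC1280, seven 1:5 dilutions) added 30 min before 1 nM hNppC stimulation of hNpr2-HEK293 cGMP-sensor cells; luminescence read before and 20 min after agonist at ambient temperature.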
# [8] = target: T2, Tyrosine-protein phosphatase non-receptor type substrate 1 (Homo sapiens) + Leukocyte surface antigen CD47 (Homo sapiens) (UniProt P78324+Q08722); assay: CD47-SIRPalpha protein protein interaction - LANCE assay qHTS validation (AID 1347057; active = well fitted curve in the direction sought with a large enough effect in the signal ratio, with a control signal flat, not every such curve was filed as active; the % refers to the signal ratio; note: 0% is about no effect); conditions: Recombinant CD47-His / biotin-SIRPalpha, TR-FRET ratio; series mostly up to 38.3 µM
# T2 sequence (P78324 whole entry, looked up, the tested form may be a part): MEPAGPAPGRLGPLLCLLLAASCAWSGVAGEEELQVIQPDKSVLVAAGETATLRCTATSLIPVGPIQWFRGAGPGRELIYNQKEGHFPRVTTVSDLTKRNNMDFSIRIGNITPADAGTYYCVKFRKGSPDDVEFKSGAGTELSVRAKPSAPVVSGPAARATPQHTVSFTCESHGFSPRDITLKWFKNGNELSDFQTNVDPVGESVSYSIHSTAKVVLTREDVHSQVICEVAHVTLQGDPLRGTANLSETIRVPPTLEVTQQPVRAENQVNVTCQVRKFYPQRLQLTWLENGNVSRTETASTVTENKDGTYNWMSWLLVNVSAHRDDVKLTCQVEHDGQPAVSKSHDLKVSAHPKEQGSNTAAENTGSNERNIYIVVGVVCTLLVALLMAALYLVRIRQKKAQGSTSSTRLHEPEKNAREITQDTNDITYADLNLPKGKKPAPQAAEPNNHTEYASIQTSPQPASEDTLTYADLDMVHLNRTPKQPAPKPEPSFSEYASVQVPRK
# T2 sequence (Q08722 whole entry, looked up, the tested form may be a part): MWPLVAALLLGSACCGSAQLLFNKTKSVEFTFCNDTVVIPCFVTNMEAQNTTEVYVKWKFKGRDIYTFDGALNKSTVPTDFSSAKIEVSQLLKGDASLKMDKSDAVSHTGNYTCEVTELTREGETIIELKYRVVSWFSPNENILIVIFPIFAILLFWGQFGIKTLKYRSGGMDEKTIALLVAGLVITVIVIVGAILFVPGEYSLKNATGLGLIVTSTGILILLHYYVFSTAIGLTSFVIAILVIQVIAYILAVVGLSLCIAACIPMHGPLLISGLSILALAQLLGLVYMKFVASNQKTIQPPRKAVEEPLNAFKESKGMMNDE
# In short: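 Inhibition of soluble CD47/SIRPalpha ectodomain association by titrated compounds, measured as 665/615 nm time-resolved FRET ratio after sequential 30 min room-temperature incubations.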
# [9] = target: T2, Tyrosine-protein phosphatase non-receptor type substrate 1 (Homo sapiens) + Leukocyte surface antigen CD47 (Homo sapiens); assay: CD47-SIRPalpha protein protein interaction - HTRF assay qHTS validation (AID 1347058; active = well fitted curve in the direction sought with a large enough effect in the signal ratio, not every such curve was filed as active; the % refers to the signal ratio; note: 0% is about no effect); conditions: TR-FRET HTRF CD47-His / biotin-SIRPalpha binding, ratio 665/615; series mostly up to 38.3 µM
# In short: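 Soluble extracellular domains (6His-CD47, Avi-tag-biotinylated SIRPalpha) in PBS pH 7.4 with 0.05% IGEPAL CA-630. Compounds were preincubated 30 min at RT with CD47 and anti-His-Eu, then SIRPalpha and SAV-XL665 were added. TR-FRET 665/615 ratio.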
# [10] = target: T2, Tyrosine-protein phosphatase non-receptor type substrate 1 (Homo sapiens) + Leukocyte surface antigen CD47 (Homo sapiens); assay: CD47-SIRPalpha protein protein interaction - Alpha assay qHTS validation (AID 1347059); conditions: AlphaScreen CD47-His/biotin-SIRPalpha binding, LOPAC; series mostly up to 38.3 µM;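 note: bead proximity luminescence from CD47 binding SIRPalpha after compound preincubation with SIRPalpha; % is set by controls: 0 for no effect and ±100 for the full control effect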
# In short: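 AlphaScreen signal between CD47-His (12.5 nM) and biotin-SIRPalpha (25 nM) soluble extracellular domains, bead-captured via Ni-NTA and streptavidin. Compounds, in 7-point titrations, met SIRPalpha 30 min before CD47; PBS pH 7.4 with 0.05% IGEPAL.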
# [11] = target: Parathyroid hormone/parathyroid hormone-related peptide receptor (Homo sapiens) (UniProt Q03431); assay: qHTS for PTHR1 Agonists: Optimization Screen against the NCGC LOPAC library (AID 1347079); conditions: HEK293 GP2 PTHR1 GloSensor cAMP luminescence, 1 h; series mostly up to 57.1 µM;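 note: GloSensor cAMP luminescence in HEK-293 GP2 cells expressing human PTHR1 with IBMX; 0% is about no effect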
# Chain of Parathyroid hormone/parathyroid hormone-related peptide receptor (Homo sapiens) (Q03431 whole entry, looked up): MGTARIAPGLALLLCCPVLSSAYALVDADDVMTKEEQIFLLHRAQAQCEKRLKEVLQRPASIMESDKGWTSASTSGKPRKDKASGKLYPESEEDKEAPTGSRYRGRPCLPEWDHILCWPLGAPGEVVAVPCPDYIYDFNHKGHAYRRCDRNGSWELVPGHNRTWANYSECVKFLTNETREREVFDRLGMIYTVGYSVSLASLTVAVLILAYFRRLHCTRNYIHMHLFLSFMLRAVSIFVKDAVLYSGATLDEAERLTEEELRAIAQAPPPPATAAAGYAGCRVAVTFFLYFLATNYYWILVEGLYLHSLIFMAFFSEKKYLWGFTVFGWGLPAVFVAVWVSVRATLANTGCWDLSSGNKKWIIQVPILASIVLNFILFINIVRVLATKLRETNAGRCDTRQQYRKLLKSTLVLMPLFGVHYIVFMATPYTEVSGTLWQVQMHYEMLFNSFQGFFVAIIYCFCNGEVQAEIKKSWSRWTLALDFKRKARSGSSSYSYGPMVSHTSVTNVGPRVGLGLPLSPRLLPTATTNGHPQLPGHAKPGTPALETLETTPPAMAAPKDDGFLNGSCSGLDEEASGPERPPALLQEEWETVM
# In short: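 HEK-293 GP2 cells, PTHR1 + GloSensor cAMP; 3000 cells/well, o/n. Luciferin + IBMX 0.5mM each (stock), 1 hr 37C. Cpd titration, 1 hr 37C. Lum after 15 min RT. Ctrl M-PTH(1-15) top 10uM.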
# [12] = qHTS of pediatric cancer cell lines to identify multiple opportunities for drug repurposing: Primary screen for SJ-GBM2 cells (AID 1347091); conditions: SJ-GBM2 viability, CellTiter-Glo luminescence, 48 h; note: potency is the fitted concentration of half-maximal effect
# In short: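 Cell viability, CellTiter-Glo luminescence; 500-1,000 cells/well, 8- or 11-point titration, 48 h compound exposure at 37 degrees C, 5% CO2. Controls: DMSO neutral, bortezomib 2.3 µM final as positive.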
# [13] = qHTS of pediatric cancer cell lines to identify multiple opportunities for drug repurposing: Primary screen for Saos-2 cells (AID 1347097); conditions: Saos-2 viability, CellTiter-Glo ATP luminescence, 48 h; note: potency is the fitted concentration of half-maximal effect; nearly all actives have a fitted effect of over 40% in size
# In short: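 Cells plated at 500-1,000/well in growth medium, compounds added after 5 h. MIPE tested at 11 points (from 0.78 nM), NPC at 8 points (from 0.59 nM). CellTiter-Glo luminescence after 48 h; concentration-response curves from primary screen.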
# [14] = P-glycoprotein substrates identified in KB-8-5-11 adenocarcinoma cell line, qHTS therapeutic library screen (AID 1346987); conditions: KB-8-5-11 (P-gp overexpressing) viability, CellTiter-Glo, 72 h; series mostly up to 44.5 µM; note: % is set by controls: 0 for no effect and ±100 for the full control effect; nearly all actives have a fitted effect of over 65% in size
# In short: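 Compounds are pinned in dose-response onto KB-8-5-11 cells (500 cells/well, colchicine-free medium) and left 72 h at 37 degree C. CellTiter-Glo luminescence then yields AC50 values.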
# [15] = qHTS profiling of the MIPE4 collection as inhibitors of Plasmodium falciparum (3D7) proliferation (AID 743344; call rule not given here;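 note: scaled between DMSO vehicle wells and 0.29 µM artemisinin as full inhibition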); conditions: P. falciparum 3D7 in erythrocytes, SYBR Green DNA fluorescence, 72 h; at 28.5 µM (top of the series)
# In short: (§1)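 Parasite DNA was quantified by SYBR Green I fluorescence (ex 485, em 535 nm) after overnight lysis in saponin/Triton buffer at room temperature. Cultures at 0.3% parasitemia and 2.5% hematocrit were first exposed to compound for 72 h at 37 C; signals were normalised to artemisinin (0.29 uM) and vehicle wells.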
# [16] = qHTS profiling of the MIPE4 collection as inhibitors of Plasmodium falciparum (DD2) proliferation (AID 743345; call rule not given here); conditions: P. falciparum Dd2 in erythrocytes, SYBR Green DNA, 72 h; at 28.5 µM (top of the series)
# In short: as §1
# [17] = qHTS profiling of the MIPE4 collection as inhibitors of Plasmodium falciparum (DD2) proliferation (Rep 2) (AID 743346; call rule not given here); conditions: P. falciparum Dd2 in erythrocytes, SYBR Green DNA, 72 h; at 28.5 µM (top of the series)
# In short: as §1
# [18] = qHTS profiling of the MIPE4 collection as inhibitors of Plasmodium falciparum (HB3) proliferation (AID 743347; call rule not given here;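 note: plate controls were DMSO vehicle wells for no effect and artemisinin wells for full effect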); conditions: P. falciparum HB3 in erythrocytes, SYBR Green DNA, 72 h; at 28.5 µM (top of the series)
# In short: as §1
structure (smiles),measurement,setting,value
CC[C@H](C)CCCCC(=O)N[C@@H](CCN)C(=O)N[C@H](C(=O)N[C@@H](CCN)C(=O)N[C@H]1CCNC(=O)[C@H]([C@@H](C)O)NC(=O)[C@H](CCN)NC(=O)[C@H](CCN)NC(=O)[C@H](CC(C)C)NC(=O)[C@@H](CC(C)C)NC(=O)[C@H](CCN)NC1=O)[C@@H](C)O (X2-[Dab]T[Dab][Dab][Dab][dL]L[Dab][Dab]T; lactam 4-C),max response,[1],13.6% (inactive)
CC(=O)S[C@@H]1CC2=CC(=O)CC[C@]2(C)[C@H]2CC[C@@]3(C)[C@@H](CC[C@@]34CCC(=O)O4)[C@H]12,max response,[1],15.7% (inactive)
same,outcome,[2],inactive
O=[N+]([O-])c1ccc(Oc2ccc(N=C=S)cc2)cc1,max response,[1],16.5% (inactive)
CN[C@H]1CC[C@@H](c2ccc(Cl)c(Cl)c2)c2ccccc21,outcome,[3],inactive
same,outcome,[4],inactive
same,outcome,[5],inactive
same,outcome,[6],inactive
same,Potency,[7],14.7 µM (active)
same,outcome,[8],inactive
same,outcome,[9],inactive
same,outcome,[10],inactive
same,outcome,[11],inactive
same,Potency,[12],23.7 µM (active)
same,Potency,[13],23.7 µM (active)
CC(=O)OC[C@H]1O[C@@H](O[C@H]2[C@H](O)[C@@H](OC(=O)c3ccccc3C(=O)O)[C@H](O)O[C@@H]2COC(C)=O)[C@H](O)[C@@H](OC(=O)c2ccccc2C(=O)O)[C@@H]1O,max response,[1],-3.61% (inactive)
NNc1nnc(Cc2ccncc2)c2ccccc12,max response,[1],1.86% (inactive)
CC1=C(C(=O)OCCN(Cc2ccccc2)c2ccccc2)C(c2cccc([N+](=O)[O-])c2)C(P2(=O)OCC(C)(C)CO2)=C(C)N1 (stereo unspecified),max response,[1],12.9% (inactive)
CCC(=O)OCC(=O)[C@@]1(OC(=O)CC)[C@H](C)C[C@H]2[C@@H]3CCC4=CC(=O)C=C[C@]4(C)[C@@]3(F)[C@@H](O)C[C@@]21C,max response,[1],-4.58% (inactive)
same,Potency,[14],inactive
CN(C(=O)CO)c1c(I)c(C(=O)NCC(O)CO)c(I)c(C(=O)NCC(O)CO)c1I (stereo unspecified),max response,[1],-2.64% (inactive)
CCOC(=O)[C@H](CCc1ccccc1)N[C@H]1CCCN2CCC[C@@H](C(=O)O)N2C1=O,max response,[1],-15.1% (inactive)
Oc1cccc(-c2c3nc(c(-c4cccc(O)c4)c4ccc([nH]4)c(-c4cccc(O)c4)c4nc(c(-c5cccc(O)c5)c5ccc2[nH]5)CC4)C=C3)c1,max response,[1],-1.27% (inactive) and -6.31% (inactive)
same,Potency,[12],21.1 µM (active)
CN1CCN(C2=Nc3ccccc3Cc3ccccc32)CC1,max response,[1],2.36% (inactive)
N[C@@H](C(=O)N[C@H]1C(=O)N2C(C(=O)O)=C(Cl)CC[C@H]12)c1ccccc1,"parasite growth, % of DMSO control",[15],101%
same,"parasite growth remaining, % of DMSO control (lower = more inhibition)",[16],100%
same,"parasite growth, % of control (lower = inhibition)",[17],78.4%
same,"growth, % of control",[18],104%
same,Potency,[14],inactive
COC[C@H](c1ccc(C(F)(F)F)cc1)N1CCN(C2(C)CCN(C(=O)c3c(C)ncnc3C)CC2)C[C@H]1C,max response,[1],-5.74% (inactive)
